Screens (PubChem BioAssay)
Shown are actives, neighbours in structure and some others; about 4.2% of the full set was active somewhere.
ALOX12 inh = Primary qHTS assay for inhibitors of human arachidonate 12S-lipoxygenase (ALOX12): Round 2. purified 12hLO, xylenol orange hydroperoxide absorbance. Potency, µM (series often up to 108 µM), hits mostly inhibitors. 580,000 compounds, 1.1% hits. AID 1671190, 2021
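Hydroperoxide product was detected by ferrous iron/xylenol orange as the 573 to 405 nm absorbance ratio. Arachidonic acid at 40 uM (final) was turned over for 30 min at room temperature by 150 nM human 12hLO, pH 7.0 Hepes buffer, after 15 min compound preincubation.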
VDR inh = Inhibitors of the vitamin D receptor (VDR): qHTS; Vitamin D3 receptor (Homo sapiens), P11473; VDR-SRC2-3 peptide fluorescence polarization, 2 h; Potency, µM, hits mostly inhibitors; 400,000 compounds, 0.93% hits
Target sequence (P11473 whole entry, looked up): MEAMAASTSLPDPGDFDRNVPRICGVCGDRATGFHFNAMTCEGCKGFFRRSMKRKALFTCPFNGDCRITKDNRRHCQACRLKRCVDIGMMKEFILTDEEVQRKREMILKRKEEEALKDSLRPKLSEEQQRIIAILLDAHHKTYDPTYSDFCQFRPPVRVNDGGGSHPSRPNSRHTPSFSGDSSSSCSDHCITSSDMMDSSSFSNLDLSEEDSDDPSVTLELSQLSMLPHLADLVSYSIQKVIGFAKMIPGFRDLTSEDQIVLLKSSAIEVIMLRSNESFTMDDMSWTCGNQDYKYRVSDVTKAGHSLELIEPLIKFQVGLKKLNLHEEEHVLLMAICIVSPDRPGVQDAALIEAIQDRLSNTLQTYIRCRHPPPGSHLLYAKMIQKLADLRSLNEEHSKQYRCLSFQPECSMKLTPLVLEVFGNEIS
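Compounds are added to VDR with labelled SRC2-3 coactivator peptide and held 2 h at room temperature. Inhibition of the VDR–peptide interaction is then read as a change in fluorescence polarization.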
PLK1 PBD block = qHTS for Inhibitors of PLK1-PDB (polo-like kinase 1 - polo-box domain): Primary Screen; 360,000 compounds, 2.8% hits; Potency, µM, usual class: inhibitors; Plk1 PBD binding of FITC phosphopeptide, fluorescence polarization; AID 720504, 2013; further: series mostly up to about 57 µM; nearly all actives have a fitted effect of over 65% in size
Sfp PPTase inh = qHTS Assay for Inhibitors of Bacillus subtilis Sfp phosphopantetheinyl transferase (PPTase) | 4'-phosphopantetheinyl transferase ffp (Bacillus subtilis), Q9F4F7 | Biochemical Sfp PPTase activity, qHTS | Potency, µM, most hits filed as inhibitors | 310,000 compounds, 3.5% hits;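 further: the enzyme is Sfp with the accession as filed and its product quenches rhodamine fluorescence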
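Sfp 15 nM + cpd, 15 min RT; start w/ rhodamine-CoA 5 uM, BHQ-2-YbbR 12.5 uM (final); 50 mM Hepes pH 7.6, 10 mM MgCl2, 0.01% NP-40, 0.01% BSA; read 525/598 nm at 0 and 30 min.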
Large screens that a line does not name were inactive. The call rests on the fitted dose curve; in most records, active means well fitted curve in the direction sought with a large enough effect; inconclusive means small, poorly fitted or top-dose-only effect, or another doubt; inactive means no such curve, though single readings can be large; an effect the other way counts as inactive or inconclusive.

CCN(Cc1nc(-c2ccc(OC)c(OC)c2)no1)C(=O)c1ccc2c(c1)OCO2	none
COc1ccc(CNC(=O)c2cc(C3CC3)nc3c2cnn3C(C)C)cc1	none (no result: Sfp PPTase inh)
CNc1c(NC(=O)c2c(F)cccc2F)c(=O)oc2ccccc12	none (no result: VDR inh, PLK1 PBD block, Sfp PPTase inh)
Cc1ccc(CNC(=O)CCS(=O)(=O)c2cc(Br)cc3c2N(C(=O)C2CC2)CC3)o1	Sfp PPTase inh 10µM
COc1ccc(NC(=O)CSc2ccccn2)c([N+](=O)[O-])c1	none
CCN(CC)c1ccc2cc(S(=O)(=O)c3ccc(Cl)cc3)c(=O)oc2c1	PLK1 PBD block 19µM
Oc1ccccc1N1CCN(C(=S)NCCc2ccccc2)CC1	ALOX12 inh inconclusive, Sfp PPTase inh 44.7µM
Cc1ccc(-c2csc3nc4cc(C(=O)NC5CCC(O)CC5)ccc4c(=O)n23)cc1 (centres undefined)	ALOX12 inh 11µM, Sfp PPTase inh 56µM
COc1cccc(CNC(=O)CCNS(=O)(=O)c2ccc3[nH]c(=O)oc3c2)c1	none (no result: ALOX12 inh)
COc1cc2c(cc1OC)CN(c1ccc(-c3ccccc3OC)nn1)CC2	none (no result: ALOX12 inh)
C/C(=N\NC(=S)Nc1ccc(C)c(C)c1)c1ccc(N2CCOCC2)cc1	ALOX12 inh 35µM
COc1nc2ccccc2nc1CCC(=O)O	PLK1 PBD block 30µM
Cc1ccc(/C=N/c2sc3c(c2C#N)CCCCC3)o1	ALOX12 inh inconclusive, Sfp PPTase inh 50.1µM
C=CCc1cccc(CNc2cnc3ccccc3c2)c1O	ALOX12 inh 7.94µM
Cc1ccc(NC(=O)CSc2ncc(-c3ccccc3)[nH]2)cc1	none (no result: PLK1 PBD block, Sfp PPTase inh)
CCOC(=O)CCCc1sc(N)nc1-c1[nH]c(=O)[nH]c1C	PLK1 PBD block inconclusive, Sfp PPTase inh 22µM (no result: ALOX12 inh)
O=C(NC(=S)Nc1ccc(Oc2ccc(Cl)cc2)cc1)c1ccccc1	ALOX12 inh 8.9µM
COc1ccc2c3c([nH]c2c1)[C@@H](CO)N(Cc1ccccc1)CC31CN(C(=O)Cc2ccccc2)C1	ALOX12 inh 5.01µM (no result: VDR inh, PLK1 PBD block, Sfp PPTase inh)
O=c1c2c3c(sc2nc2sc(CN4CCCCC4)cn12)CCCC3	none (no result: ALOX12 inh, VDR inh, PLK1 PBD block)
COc1cc(CN(C)C)cc(C=O)c1O	none (no result: ALOX12 inh)
N#CC1=C2SCN(Cc3ccccc3)CN2C(=O)CC1c1cccs1 (centres undefined)	ALOX12 inh inconclusive, VDR inh inconclusive, PLK1 PBD block 24µM, Sfp PPTase inh 1.1µM
O=C(C[C@@H]1CCNC[C@@H]1Cc1cc(COc2ccccc2)on1)N1CCN(c2ccc(F)cc2)CC1	none (no result: VDR inh, PLK1 PBD block, Sfp PPTase inh)
O=C(N/C=C/c1ccco1)NCc1ccccc1	ALOX12 inh inconclusive, PLK1 PBD block inconclusive
O=[N+]([O-])c1cc(C(F)(F)F)ccc1Sc1nccn1Cc1ccccc1	VDR inh inconclusive
CCc1nnc(NC(=O)CN2C(=O)/C(=C/c3cc(OC)c(OC)c(OC)c3)SC2=S)s1	VDR inh inconclusive, Sfp PPTase inh 50µM
O=C1C=C(NCc2ccco2)CC(c2ccc(Cl)cc2)C1 (centres undefined)	ALOX12 inh inconclusive
CN(C)c1ccc(C(=C2C=CC(=[N+](C)C)C=C2)c2c(O)c(S(=O)(=O)[O-])cc3cc(S(=O)(=O)O)ccc23)cc1	Sfp PPTase inh inconclusive (no result: ALOX12 inh, PLK1 PBD block)
COc1cccc(N2C(=O)NC(=NC3CCCC3)C23CCN(Cc2ccsc2)C3)c1 (centres undefined)	none (no result: VDR inh, PLK1 PBD block, Sfp PPTase inh)
Cc1cc2cc(C=O)c(Cl)nc2cc1C	Sfp PPTase inh 32µM
O=C(COC(=O)C1(c2ccc(F)cc2)CCCC1)NCc1ccco1	Sfp PPTase inh 56µM
Cc1cc(C)cc(N2C(=O)CC(Sc3ncn[nH]3)C2=O)c1 (centres undefined)	ALOX12 inh inconclusive, PLK1 PBD block 24µM, Sfp PPTase inh 35µM
Nc1sc2c([n+]1CCCS(=O)(=O)[O-])CCCC2	none
CCC(C)(C)n1nnnc1C(c1cc2cc(C)cc(C)c2[nH]c1=O)N1CCCC1 (centres undefined)	Sfp PPTase inh 25.1µM
CCOC(=O)c1c(-c2ccc(C)c(C)c2)csc1NC(=O)C1CC=CCC1C(=O)O (centres undefined)	ALOX12 inh inconclusive, PLK1 PBD block inconclusive
Cc1[nH]n(-c2cccc3ccccc23)c(=O)c1/C=N/c1sc2c(c1C#N)CCC2	ALOX12 inh inconclusive, PLK1 PBD block inconclusive, Sfp PPTase inh 79.4µM
COc1cccc(/C=C(/C#N)C(=O)c2c(Cl)cccc2Cl)c1OC	ALOX12 inh 20µM (no result: VDR inh, PLK1 PBD block, Sfp PPTase inh)
COc1ccc(OC)c(NC(=O)CCN2CC(C)CC(C)C2)c1 (centres undefined)	PLK1 PBD block 24µM (no result: ALOX12 inh)
O=[N+]([O-])c1ccc2c(c1)ncn2-c1ccccc1	none
C=CCN1C(=O)c2ccccc2C1(O)Cc1ccccc1 (centres undefined)	none
Cc1ccc(C(=O)N/C(=C/c2ccco2)C(=O)N2CCC(C)CC2)cc1	ALOX12 inh inconclusive, Sfp PPTase inh 56.2µM
Clc1ccc2nc(-c3ccccc3)cn2c1	none
COC(=O)[C@@H]1CCCN1Cc1ccc2c(c1)CN(Cc1cc(OC)c3c(c1)OCO3)CCO2	none (no result: VDR inh, PLK1 PBD block, Sfp PPTase inh)
CCc1nnc(NS(=O)(=O)c2ccc(NC(=O)c3ccccc3)cc2)s1	none
O=C1OC(c2ccccc2)=N/C1=C\C=C\c1ccco1	ALOX12 inh inconclusive, Sfp PPTase inh 39.8µM
CN(c1ncc(C(F)(F)F)cc1Cl)n1cc(C(N)=O)c2ccccc2c1=O	none
CCC(=O)NC(/C=C/c1ccccc1)c1cc([N+](=O)[O-])c2cccnc2c1O (centres undefined)	ALOX12 inh inconclusive (no result: VDR inh, PLK1 PBD block)
Cc1cccc(CSc2nnc(-c3ccco3)o2)c1	Sfp PPTase inh 28.2µM
Cc1cccc(-n2c(O)c(/C=N/NC(=O)c3ccccc3Cl)c3ccccc3c2=O)n1	none
CCc1c(C)sc(NC(=O)c2ccc(Cl)cc2)c1C#N	none (no result: VDR inh, PLK1 PBD block, Sfp PPTase inh)
CCOC(=O)c1c(NC(=O)COc2ncnc3ccccc23)sc(C)c1C	Sfp PPTase inh inconclusive
CN(C)S(=O)(=O)c1cccc(NC(=O)CNCC2CCCCC2)c1	Sfp PPTase inh inconclusive
COc1ccc(CN2CC(C(=O)N3CC(C)CC(C)C3)CC2=O)cc1 (centres undefined)	PLK1 PBD block 27µM
CCCCCCc1cc2cc(S(=O)(=O)c3ccc(Cl)cc3)c(=O)oc2cc1O	ALOX12 inh inconclusive
CCOc1ccc(NC(=O)CN2C(=O)C3CCCN3C2=O)cc1 (centres undefined)	PLK1 PBD block 24µM
CS(=O)(=O)n1nc(OC(=O)c2cc(Br)ccc2Cl)cc1N	VDR inh inconclusive, PLK1 PBD block 11µM, Sfp PPTase inh inconclusive
CCOC(=O)C1(C)NC(c2cccc(C)c2)C2C(=O)N(c3ccccc3)C(=O)C21 (centres undefined)	none
COc1cc(NC(=S)N2CCN(c3ccccn3)CC2)c(OC)cc1Cl	VDR inh inconclusive, PLK1 PBD block 24µM
CCN(CC(=O)NCC1CCCO1)S(=O)(=O)c1ccc2ccccc2c1 (centres undefined)	none
N#C/C(=C\c1cccnc1)C(=O)Nc1ccccc1	VDR inh inconclusive
COCCNC(=O)C/C(C)=N/NC(=O)C(=O)NC1CCCCC1	PLK1 PBD block 24µM
CCOC(=O)c1ccc(N2C(=O)CC(N3CCCC(C)C3)C2=O)cc1 (centres undefined)	none
C=CCn1c(O)c(N=O)c2ccccc21	none
